PubChem BioAssay
Measured potencies and affinities stand elsewhere. Activity calls are given as the source filed them.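 Rule for the calls: active = every replicate test run called active, with the signal dropping as expected and potency within twice the top valid dose; inconclusive = test runs disagree, or a flat partial drop or poor fit; inactive = every test run inactive, or effect opposite to expected.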

Assay: PAX8 transcriptional activity inhibition in RMG-I – RMG-I cells, luciferase, cherry-pick, dose response (AID 687027)
Details: RMG-I TPO-Luc reporter, SteadyGlo luminescence, 24 h; series mostly up to 35 µM

outcome, inactive:
CCOc1ccc2nc(N/C(N)=N/C(=S)Nc3ccc(C)c(C)c3)nc(C)c2c1
CCCNC(=O)COc1nc2ccccc2nc1N1CCOCC1
COc1ccccc1CNC(=O)c1ccc2nc3[nH]c4ccccc4c3nc2c1
COc1cccc(S(=O)(=O)NCC(=O)Nc2ccc(C(C)(C)C)cc2)c1
CC1CN(CC(O)COC(c2ccccc2)c2ccccc2)CC(C)O1 (stereo unspecified)
Cc1cc(Nc2ccc3c(c2)OCCO3)c2ccccc2n1
C[C@@H]1CN([C@@H](C)CO)C(=O)Cc2cc(NS(=O)(=O)c3ccc(Cl)cc3)ccc2O[C@H]1CN(C)Cc1ccc(C(F)(F)F)cc1
O=C(CCC(=O)c1ccccc1)NCCc1c[nH]c2ccccc12
O=S(=O)(NCC1CCCO1)c1cnc(Cl)c(Br)c1 (stereo unspecified)
O=C(NCc1ccco1)C1CCCN(S(=O)(=O)c2ccc(Br)cc2)C1 (stereo unspecified)
Cc1nnc(N/N=C/c2cc(C)n(-c3ccc(F)cc3)c2C)n1N
CCCCn1c(O)c(N=NC(=O)Cn2c(C(F)(F)F)nc3ccccc32)c2ccccc21
Cc1ccc(S(=O)(=O)Nc2ccc3c(c2)C(=O)N([C@@H](C)CO)C[C@@H](C)[C@@H](CN(C)C)OCCCC[C@H](C)O3)cc1
COc1cccc(CC(=O)Nc2nc3c(s2)C(=O)CC(C)(C)C3)c1
COc1ccc2c(COC(=O)CNC(=O)C34CC5CC(CC(C5)C3)C4)cc(=O)oc2c1
COc1cc(OC)cc(C(=O)NCC(=O)OCC(=O)c2cc(C)n(Cc3ccco3)c2C)c1
